Experimental data reported in the supplement of paper PMC10849652.
Targets with a hit are over-represented here; the source holds about 7,900 in all. About 0.6% of all pairs of compound and target were hits.

Tests used:
Assay in all cases: log2 fold change, soluble protein after heating vs DMSO (PISA); higher = thermal stabilisation; K562 cells, 10 uM, 30 min; active = over 0.2 and 3.5 SD of the protein, either way, in both replicates (recomputed)
[1] = compound: CN1CCN(CCOc2cc(OC3CCOCC3)c3c(Nc4c(Cl)ccc5c4OCO5)ncnc3c2)CC1 [saracatinib]
Summary of the method: (§1)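 Quantification of soluble protein used TMTpro 16plex LC-MS/MS, with channel sums equalised. Samples were the supernatant after 21,000xg for 90 min of pooled aliquots from K562 cells (2×10^6 cells/mL) treated with 10 μM compound for 30 min, heated for 3 min over 48°C-58°C, and extracted in PBS with 0.5% NP-40 at 4°C. Values, from duplicates, describe thermal stability against control samples on a log2 fold-change scale.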

[2] = compound: CN1CCN(c2nc(C3=C(c4c[nH]c5ccccc45)C(=O)NC3=O)c3ccccc3n2)CC1 [sotrastaurin]
Summary of the method: as §1

[3] = compound: CN1CC[C@H](c2c(O)cc(O)c3c(=O)cc(-c4ccccc4Cl)oc23)[C@H](O)C1 [alvocidib]
Summary of the method: as §1

[4] = compound: CN1CCc2c(c3ccccc3n2Cc2ccc(C(=O)NO)cc2)C1 [Tubastatin A]
Summary of the method: as §1

[5] = compound: CNC(=O)C1=CC=CC=C1NC2=NC(=NC=C2Cl)NC3=C(C=C(C=C3)N4CCOCC4)OC
Summary of the method: as §1

[6] = compound: CNC(=O)c1ccc(Nc2ncc(C(F)(F)F)c(NCc3nccnc3N(C)S(C)(=O)=O)n2)cc1 [defactinib]
Summary of the method: as §1

[7] = compound: CNCc1ccc(-c2[nH]c3cc(F)cc4c3c2CCNC4=O)cc1 [rucaparib]
Summary of the method: as §1

[8] = compound: CNc1nc(-c2ccc3c(N)n[nH]c3c2)cc(N2C[C@@H](C(=O)NC3CCCCC3)CC[C@H]2C)n1
Summary of the method: as §1

[9] = compound: COC(=O)N[C@@H](C)CNc1nccc(-c2cn(C(C)C)nc2-c2cc(Cl)cc(NS(C)(=O)=O)c2F)n1 [encorafenib]
Summary of the method: as §1

[10] = compound: COC(=O)[C@H](CCSC)NC(=O)C1=C(C=C(C=C1)NC[C@H](CS)N)C2=CC=CC=C2
Summary of the method: as §1

[11] = compound: COC1=CC=C(C=C1)CN2C=CC3=C2C=C(C=C3)C(=O)NO
Summary of the method: as §1

[12] = compound: CON(C)C(=O)N1N=C(c2cc(F)ccc2F)S[C@@]1(CCCN)c1ccccc1 [filanesib]
Summary of the method: as §1

[13] = compound: CO[C@H]1C[C@@H]2CC[C@@H](C)[C@@](O)(O2)C(=O)C(=O)N2CCCC[C@H]2C(=O)O[C@H]([C@H](C)C[C@@H]2CC[C@H](n3cnnn3)[C@H](OC)C2)CC(=O)[C@H](C)/C=C(\C)[C@@H](O)[C@@H](OC)C(=O)[C@H](C)C[C@H](C)/C=C/C=C/C=C/1C [zotarolimus]
Summary of the method: as §1

[14] = compound: COc1cc(C(=O)O)ccc1NC(=O)[C@@H]1N[C@@H](CC(C)(C)C)[C@](C#N)(c2ccc(Cl)cc2F)[C@H]1c1cccc(Cl)c1F [idasanutlin]
Summary of the method: as §1

[15] = compound: COc1cc(Nc2ncc3c(n2)-c2ccc(Cl)cc2C(c2c(F)cccc2OC)=NC3)ccc1C(=O)O [alisertib]
Summary of the method: as §1

[16] = compound: COc1cc2nc(-c3cc(F)ccc3O)nc(N[C@@H]3CNC[C@H]3C(C)(C)O)c2cc1OC
Summary of the method: as §1

[17] = compound: COc1cc2ncnc(Nc3ccc(F)c(Cl)c3)c2cc1OCCCN1CCOCC1 [gefitinib]
Summary of the method: as §1

[18] = compound: COc1cccc2cc(-c3nc([C@H]4CC[C@H](C(=O)O)CC4)n4ncnc(N)c34)[nH]c12
Summary of the method: as §1

[19] = compound: CS(=O)(=O)CCNCc1ccc(-c2ccc3ncnc(Nc4ccc(OCc5cccc(F)c5)c(Cl)c4)c3c2)o1 [lapatinib]
Summary of the method: as §1

[20] = compound: CS(=O)(=O)N1CCN(Cc2cc3nc(-c4cccc5[nH]ncc45)nc(N4CCOCC4)c3s2)CC1 [pictilisib]
Summary of the method: as §1

Measured: log2 fold change

AGPAT5 (UniProt Q9NUQ2)
Chain of UniProt Q9NUQ2 (Q9NUQ2 whole entry, looked up): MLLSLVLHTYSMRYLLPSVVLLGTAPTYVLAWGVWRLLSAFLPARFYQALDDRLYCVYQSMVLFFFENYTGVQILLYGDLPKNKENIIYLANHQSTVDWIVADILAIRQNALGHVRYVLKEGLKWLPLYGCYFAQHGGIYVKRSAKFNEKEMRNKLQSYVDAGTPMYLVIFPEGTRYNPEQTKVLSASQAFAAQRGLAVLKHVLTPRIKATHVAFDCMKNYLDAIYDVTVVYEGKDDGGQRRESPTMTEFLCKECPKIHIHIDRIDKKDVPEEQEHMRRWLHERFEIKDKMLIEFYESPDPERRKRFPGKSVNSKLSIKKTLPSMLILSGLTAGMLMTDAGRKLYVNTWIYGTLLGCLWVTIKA
inactive: [1] 0.016 | [2] 0.08 | [3] -0.085 | [4] -0.075 | [5] -0.021 | [6] 0.011 | [7] 0.012 | [8] 0.083 | [9] -0.011 | [10] -0.019 | [11] -0.043 | [12] -0.153 | [13] 0 | [14] -0.044 | [15] 0.113 | [16] -0.111 | [17] 0.018 | [18] 0.071 | [19] 0.119 | [20] 0.062

AGPAT1 (UniProt Q99943)
Chain of UniProt Q99943 (Q99943 whole entry, looked up): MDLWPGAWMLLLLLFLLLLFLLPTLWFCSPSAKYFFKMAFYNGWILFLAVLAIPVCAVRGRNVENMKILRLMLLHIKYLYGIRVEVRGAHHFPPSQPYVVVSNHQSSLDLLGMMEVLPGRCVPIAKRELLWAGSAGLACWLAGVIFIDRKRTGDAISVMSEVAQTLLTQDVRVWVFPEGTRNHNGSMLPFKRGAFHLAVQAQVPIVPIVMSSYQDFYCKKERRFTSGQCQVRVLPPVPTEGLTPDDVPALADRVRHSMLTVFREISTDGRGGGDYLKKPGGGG
inactive: [1] -0.009 | [2] 0.045 | [3] 0.002 | [4] -0.004 | [5] 0.074 | [6] -0.079 | [7] -0.109 | [8] -0.011 | [9] 0.039 | [10] 0.003 | [11] -0.004 | [12] 0.001 | [13] -0.048 | [14] -0.059 | [15] -0.081 | [16] 0.176 | [17] 0.028 | [18] 0.021 | [19] 0.074 | [20] 0.017

ANKRD29 (UniProt Q8N6D5)
Chain of UniProt Q8N6D5 (Q8N6D5 whole entry, looked up): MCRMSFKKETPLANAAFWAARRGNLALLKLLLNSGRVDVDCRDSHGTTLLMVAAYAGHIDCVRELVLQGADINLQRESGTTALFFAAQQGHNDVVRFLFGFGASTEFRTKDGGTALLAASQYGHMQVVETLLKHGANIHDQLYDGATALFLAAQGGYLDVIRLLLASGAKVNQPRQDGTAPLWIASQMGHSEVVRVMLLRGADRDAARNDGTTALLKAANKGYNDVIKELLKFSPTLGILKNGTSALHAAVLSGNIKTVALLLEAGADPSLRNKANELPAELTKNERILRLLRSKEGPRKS
inactive: [1] -0.089 | [2] -0.011 | [3] -0.016 | [4] 0.27 | [5] -0.02 | [6] -0.04 | [7] -0.227 | [8] 0.118 | [9] 0 | [10] -0.038 | [11] 0.339 | [12] -0.122 | [13] 0.011 | [14] -0.077 | [15] -0.044 | [16] 0.279 | [17] -0.066 | [18] -0.08 | [19] -0.126 | [20] 0.177

APOH (UniProt P02749)
Chain of UniProt P02749 (P02749 whole entry, looked up): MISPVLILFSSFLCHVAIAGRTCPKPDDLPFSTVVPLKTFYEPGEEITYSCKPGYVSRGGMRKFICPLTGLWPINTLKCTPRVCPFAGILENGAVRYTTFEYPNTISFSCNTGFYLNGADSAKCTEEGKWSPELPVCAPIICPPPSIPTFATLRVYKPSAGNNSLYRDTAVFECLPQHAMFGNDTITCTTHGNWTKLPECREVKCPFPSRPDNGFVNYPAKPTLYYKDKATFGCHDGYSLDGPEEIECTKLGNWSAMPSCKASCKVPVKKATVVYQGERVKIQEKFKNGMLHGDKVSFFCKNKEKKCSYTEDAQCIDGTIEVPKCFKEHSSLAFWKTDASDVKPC
active: [14] 1.05
inactive: [1] 0.097 | [2] 0.317 | [3] 0.371 | [4] -0.128 | [5] -0.032 | [6] -0.042 | [7] -0.13 | [8] -0.391 | [9] 0.041 | [10] -0.021 | [11] 0.03 | [12] -0.156 | [13] -0.696 | [15] 0.151 | [16] -0.059 | [17] -0.307 | [18] 0.529 | [19] -0.197 | [20] -0.537

ARFIP1 (UniProt P53367)
Chain of UniProt P53367 (P53367 whole entry, looked up): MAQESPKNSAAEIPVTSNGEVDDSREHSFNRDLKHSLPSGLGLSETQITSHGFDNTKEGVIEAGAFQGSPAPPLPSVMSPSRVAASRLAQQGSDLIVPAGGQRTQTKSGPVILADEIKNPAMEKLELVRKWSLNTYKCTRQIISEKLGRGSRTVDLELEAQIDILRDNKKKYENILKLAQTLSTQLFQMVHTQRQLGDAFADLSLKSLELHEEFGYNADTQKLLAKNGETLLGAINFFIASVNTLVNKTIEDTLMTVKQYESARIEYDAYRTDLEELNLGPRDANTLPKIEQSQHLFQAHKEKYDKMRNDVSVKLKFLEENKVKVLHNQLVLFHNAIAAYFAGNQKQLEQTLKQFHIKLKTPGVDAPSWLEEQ
active: [5] -0.351
inactive: [1] 0.043 | [2] -0.037 | [3] -0.031 | [4] 0.047 | [6] -0.08 | [7] -0.086 | [8] 0.075 | [9] -0.01 | [10] 0.163 | [11] 0.354 | [12] -0.049 | [13] -0.021 | [14] 0.094 | [15] 1.31 | [16] 0.042 | [17] -0.091 | [18] -0.005 | [19] -0.076 | [20] -0.076

ATIC (UniProt P31939)
inactive: [1] -0.013 | [2] -0.001 | [3] -0.064 | [4] 0.008 | [5] 0.087 | [6] -0.059 | [7] -0.05 | [8] 0.044 | [9] -0.011 | [10] -0.028 | [11] 0.047 | [12] -0.039 | [13] 0.046 | [14] -0.03 | [15] -0.092 | [16] -0.027 | [17] 0.114 | [18] -0.008 | [19] -0.001 | [20] -0.008

AGPAT3 isoform 3 (UniProt Q9NRZ7)
Chain of UniProt Q9NRZ7 (Q9NRZ7 whole entry, looked up): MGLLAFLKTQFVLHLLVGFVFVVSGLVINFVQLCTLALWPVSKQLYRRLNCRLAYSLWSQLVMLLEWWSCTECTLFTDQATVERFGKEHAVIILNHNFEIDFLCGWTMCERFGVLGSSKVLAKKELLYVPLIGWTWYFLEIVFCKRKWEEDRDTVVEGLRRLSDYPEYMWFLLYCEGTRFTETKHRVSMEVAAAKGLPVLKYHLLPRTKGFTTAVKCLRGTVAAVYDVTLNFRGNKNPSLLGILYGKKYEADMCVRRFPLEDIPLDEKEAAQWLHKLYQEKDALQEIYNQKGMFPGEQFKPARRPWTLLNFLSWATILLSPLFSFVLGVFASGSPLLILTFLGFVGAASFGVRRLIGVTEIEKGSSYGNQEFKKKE
inactive: [1] 0.01 | [2] -0.084 | [3] -0.061 | [4] 0.019 | [5] 0.012 | [6] -0.037 | [7] -0.036 | [8] -0.045 | [9] -0.001 | [10] 0.008 | [11] -0.083 | [12] -0.106 | [13] 0.048 | [14] -0.149 | [15] 0.012 | [16] 0.083 | [17] 0.012 | [18] 0.005 | [19] 0.004 | [20] -0.013

AKR1C2 (UniProt P52895)
Chain of UniProt P52895 (P52895 whole entry, looked up): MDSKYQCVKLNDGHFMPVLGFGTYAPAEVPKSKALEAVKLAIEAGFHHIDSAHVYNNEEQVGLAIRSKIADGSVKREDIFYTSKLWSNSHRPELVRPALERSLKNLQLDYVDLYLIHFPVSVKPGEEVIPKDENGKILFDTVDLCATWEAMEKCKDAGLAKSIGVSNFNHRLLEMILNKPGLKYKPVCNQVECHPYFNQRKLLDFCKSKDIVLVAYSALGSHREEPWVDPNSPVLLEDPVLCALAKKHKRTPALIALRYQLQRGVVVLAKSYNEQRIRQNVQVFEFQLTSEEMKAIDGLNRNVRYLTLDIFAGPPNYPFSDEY
active: [11] 0.706
inactive: [1] -0.108 | [2] -0.009 | [3] 0.08 | [4] 0.111 | [5] 0.052 | [6] 0.146 | [7] 0.146 | [8] 0.047 | [9] 0.094 | [10] -0.06 | [12] 0.259 | [13] 0.097 | [14] -0.015 | [15] -0.012 | [16] -0.013 | [17] 0.044 | [18] -0.012 | [19] 0.068 | [20] 0.165

ARFGEF1 (UniProt Q9Y6D6)
inactive: [1] 0.037 | [2] 0.039 | [3] -0.055 | [4] 0.013 | [5] 0.094 | [6] 0.007 | [7] 0.011 | [8] 0.059 | [9] 0.048 | [10] -0.038 | [11] 0.043 | [12] 0.014 | [13] 0.111 | [14] -0.092 | [15] -0.075 | [17] 0.06 | [18] 0.016 | [19] 0.116 | [20] 0.006
active: [16] 0.246

AMFR (UniProt Q9UKV5)
Chain of UniProt Q9UKV5 (Q9UKV5 whole entry, looked up): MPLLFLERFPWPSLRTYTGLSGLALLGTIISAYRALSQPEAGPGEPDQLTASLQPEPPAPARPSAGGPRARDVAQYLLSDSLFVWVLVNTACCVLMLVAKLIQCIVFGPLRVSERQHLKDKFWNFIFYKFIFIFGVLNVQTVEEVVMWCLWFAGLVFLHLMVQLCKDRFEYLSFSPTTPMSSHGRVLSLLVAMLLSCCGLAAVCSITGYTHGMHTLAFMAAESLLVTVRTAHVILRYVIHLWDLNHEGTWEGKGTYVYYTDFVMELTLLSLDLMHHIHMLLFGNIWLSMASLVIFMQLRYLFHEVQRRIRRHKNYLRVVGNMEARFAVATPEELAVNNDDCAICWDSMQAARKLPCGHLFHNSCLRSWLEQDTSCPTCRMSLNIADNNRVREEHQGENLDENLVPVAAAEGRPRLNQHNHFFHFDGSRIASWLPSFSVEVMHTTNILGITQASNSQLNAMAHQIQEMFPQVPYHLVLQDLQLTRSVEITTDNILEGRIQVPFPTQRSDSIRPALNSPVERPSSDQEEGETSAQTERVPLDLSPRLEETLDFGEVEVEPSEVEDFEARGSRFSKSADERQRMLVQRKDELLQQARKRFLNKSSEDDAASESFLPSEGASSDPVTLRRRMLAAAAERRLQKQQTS
inactive: [1] -0.06 | [2] -0.056 | [3] -0.021 | [4] -0.016 | [5] 0.088 | [6] -0.043 | [7] 0.011 | [8] -0.015 | [9] 0.033 | [10] 0.008 | [11] -0.048 | [12] -0.066 | [13] -0.017 | [14] 0.037 | [15] -0.012 | [16] -0.136 | [17] 0.071 | [18] 0.016 | [19] 0.003 | [20] -0.093

ALDH2 (UniProt P05091)
Chain of UniProt P05091 (P05091 whole entry, looked up): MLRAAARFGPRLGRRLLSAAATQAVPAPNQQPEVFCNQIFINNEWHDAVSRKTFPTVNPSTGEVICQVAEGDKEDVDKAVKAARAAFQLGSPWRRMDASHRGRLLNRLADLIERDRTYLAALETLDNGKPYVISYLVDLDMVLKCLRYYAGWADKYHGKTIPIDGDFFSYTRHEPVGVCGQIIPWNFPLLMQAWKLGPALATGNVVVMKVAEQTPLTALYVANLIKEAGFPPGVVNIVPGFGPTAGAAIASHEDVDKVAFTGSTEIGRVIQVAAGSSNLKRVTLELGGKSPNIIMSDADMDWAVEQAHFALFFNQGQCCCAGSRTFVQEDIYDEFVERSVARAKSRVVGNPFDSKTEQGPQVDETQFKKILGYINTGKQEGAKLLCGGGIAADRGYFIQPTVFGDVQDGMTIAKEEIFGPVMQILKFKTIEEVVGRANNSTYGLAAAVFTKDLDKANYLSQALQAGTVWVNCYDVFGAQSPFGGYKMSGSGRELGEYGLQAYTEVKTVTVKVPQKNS
inactive: [1] 0.007 | [2] -0.099 | [3] -0.04 | [4] -0.032 | [5] 0.078 | [6] -0.055 | [7] -0.099 | [8] 0.026 | [9] 0.013 | [10] -0.03 | [11] -0.011 | [12] -0.142 | [13] 0.055 | [14] -0.104 | [15] 0.015 | [16] -0.006 | [17] 0.028 | [18] 0.069 | [19] -0.02 | [20] 0.043

ADPRHL2 (UniProt Q9NX46)
inactive: [1] 0.039 | [2] -0.001 | [3] -0.003 | [4] 0.031 | [5] 0.049 | [6] 0.015 | [7] -0.085 | [8] -0.026 | [9] -0.009 | [10] -0.116 | [11] 0.111 | [12] -0.08 | [13] 0.022 | [14] -0.06 | [15] 0.009 | [17] -0.028 | [18] 0.012 | [19] 0.03 | [20] 0.078
active: [16] 0.245

ACSF3 (UniProt Q4G176)
Chain of UniProt Q4G176 (Q4G176 whole entry, looked up): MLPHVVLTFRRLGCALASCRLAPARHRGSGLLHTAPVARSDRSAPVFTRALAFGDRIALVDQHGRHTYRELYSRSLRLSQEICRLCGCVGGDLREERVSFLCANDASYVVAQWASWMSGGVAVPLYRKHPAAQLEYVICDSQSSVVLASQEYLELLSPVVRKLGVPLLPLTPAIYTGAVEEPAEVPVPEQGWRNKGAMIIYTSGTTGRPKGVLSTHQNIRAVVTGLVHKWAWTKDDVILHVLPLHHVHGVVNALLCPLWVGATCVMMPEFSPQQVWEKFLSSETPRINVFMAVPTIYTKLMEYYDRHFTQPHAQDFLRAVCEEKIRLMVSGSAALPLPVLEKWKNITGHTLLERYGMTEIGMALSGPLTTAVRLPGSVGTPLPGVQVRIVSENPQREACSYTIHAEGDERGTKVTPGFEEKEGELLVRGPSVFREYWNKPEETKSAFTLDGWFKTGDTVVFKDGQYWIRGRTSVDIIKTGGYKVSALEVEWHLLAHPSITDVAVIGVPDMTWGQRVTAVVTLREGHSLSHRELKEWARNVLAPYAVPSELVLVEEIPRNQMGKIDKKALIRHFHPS
inactive: [1] 0.079 | [2] 0.002 | [3] 0.026 | [4] -0.067 | [5] 0.099 | [6] -0.058 | [7] -0.051 | [8] -0.016 | [9] 0.146 | [10] -0.019 | [11] -0.099 | [12] -0.045 | [13] -0.01 | [14] 0.051 | [15] 0.001 | [16] -0.053 | [17] -0.096 | [18] 0.054 | [19] -0.004 | [20] 0.064

ARPP19 (UniProt P56211)
Chain of UniProt P56211 (P56211 whole entry, looked up): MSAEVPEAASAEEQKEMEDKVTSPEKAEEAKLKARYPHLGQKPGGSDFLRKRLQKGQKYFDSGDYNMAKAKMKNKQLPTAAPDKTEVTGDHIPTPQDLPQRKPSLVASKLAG
active: [11] 0.294
inactive: [1] -0.002 | [2] 0.01 | [3] 0.032 | [4] -0.047 | [5] -0.015 | [6] -0.089 | [7] -0.05 | [8] -0.056 | [9] -0.016 | [10] 0.002 | [12] 0.033 | [13] -0.016 | [14] 0.002 | [15] -0.061 | [16] -0.184 | [17] -0.007 | [18] 0.075 | [19] -0.01 | [20] -0.073

AURKA (UniProt O14965)
Chain of UniProt O14965 (O14965 whole entry, looked up): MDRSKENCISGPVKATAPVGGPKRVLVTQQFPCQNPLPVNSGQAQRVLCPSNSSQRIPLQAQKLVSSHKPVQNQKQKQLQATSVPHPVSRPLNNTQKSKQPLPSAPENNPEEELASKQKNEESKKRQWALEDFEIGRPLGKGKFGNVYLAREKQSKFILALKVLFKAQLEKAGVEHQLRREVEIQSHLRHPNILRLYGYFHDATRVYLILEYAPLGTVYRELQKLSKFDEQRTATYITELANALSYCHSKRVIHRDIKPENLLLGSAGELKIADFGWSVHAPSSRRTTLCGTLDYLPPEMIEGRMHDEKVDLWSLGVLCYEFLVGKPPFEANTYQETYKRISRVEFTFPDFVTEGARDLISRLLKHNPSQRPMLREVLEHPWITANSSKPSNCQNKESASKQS
inactive: [1] -0.019 | [2] -0.02 | [3] -0.03 | [4] 0.011 | [7] 0.073 | [8] 0.201 | [9] 0.033 | [10] 0.071 | [11] 0.021 | [12] 0.009 | [13] -0.021 | [14] -0.095 | [16] 0.048 | [17] -0.03 | [18] 0.01 | [19] 0.025 | [20] 0.055
active: [5] 0.974 | [6] 0.722 | [15] 1.36
